Source: PubChem BioAssay (NCATS)
Results filed as inconclusive are left out. Unmarked numbers belong to inactive results. The source made the active and inactive calls. Calls come from the whole dose curve; as a rule, active = well fitted cell-killing curve with a large enough effect; inconclusive = small, poorly fitted or top-dose-only effect; inactive = flat fitted curve, though single readings scatter.

test: Quantitative highthroughput screen to assess conditional lethalithy of NOMO1 cells grown in RPMI1640 with dialyzed fetal bovine serum (RPMI+ds) (AID 1963877); conditions: NOMO1 in RPMI+dialyzed FBS viability, ATP luminescence, 48 h; series mostly up to 45.8 µM; viability: at the top concentration; note: nearly all actives have a fitted effect of over 30% in size
Description: Assay Provider: Jason Cantor Ph.D.
Department of Biochemistry
University of Wisconsin-Madison, Madison, WI, USA
Chemical screening studies have identified drug sensitivities across hundreds of cancer cell lines but most putative therapeutics fail to translate. Discovery and development of drug candidates in models that more accurately reflect nutrient levels in human blood is a major challenge. Here we performed high-throughput screens in conventional versus Human Plasma-Like Medium (HPLM) to identify compounds that were "missed" when screening using the artificial culture condition. Sets of conditional anticancer compounds spanned phases of clinical development and included non-oncology drugs were assessed. […] We also traced conditional phenotypes for several chemotherapeutics to availability of HPLM-specific metabolites and confirmed others for compounds whose reported targets are encoded by nonessential genes. Our findings establish generalizable strategies for exploiting conditional lethality in HPLM to reveal therapeutic candidates and mechanisms of action in cancer cells.
Described herein are the results of each viability screens against three cell lines: NOMO1 (an acute myeloid leukemia cell line); P12-Ichikawa (a T-cell acute lymphoblastic leukemia); and SEM (a B-cell ALL). Each assay was screened using 3 different cell culture media: homemade human plasma-Like medium with 10% dialyzed fetal bovine serum (HPLM+ds); RPMI1640 with 10% untreated FBS and 5mM glucose (RPMI+s); and RPMI1640 with 10% dialyzed fetal bovine serum and 5 mM glucose (RPMI+ds).
PROTOCOL TABLE (as described by Inglese J, Shamu CE and Guy RK. 2007)
SEQUENCE No. (e.g., 1, 2, 3, etc.); […] (e.g., Cells, Incubation, Reagent, etc.); VALUE and DESCRIPTION.
1; Cells; 5 uL; white, solid bottom 1536-well Greiner assay plate.
2; Compounds; 23 nL; Kalypsis pin tool (Wako USA) equipped with a 1536-well pin head to transfer to the assay plates.
3; Incubation; 48 hours; 37C incubation.
4; Reagent; 3 uL; CellTiter Glo (Promega).
5; Incubation; 5 min, room temperature
6; Detection; Luminescence, Viewlux PerkinElmer.
NOTES (numbers refer to Sequence numbers above)
1. Briefly, 5 ul of cell reagent was dispensed using a Multidrop Combi Dispenser. The NOMO1 and SEM cells were plated at 500 cells/well and the P12-Ichikawa line at 1000 cells/well.
2. After seeding the cells, 23 nL of MIPE 4.1 library compounds (in DMSO) were added to each plate using a Kalypsys 1536 Pintool dispenser. Bortezomib at final concentration of […] and DMSO were added to each plate as positive and negative controls respectively. For each screen, MIPE 4.1 compounds were added over an eleven-point concentration range […] in 3-fold dilutions.
3. Each plate was covered with a stainless steel gasketed lid to prevent evaporation and incubated for 48 hour at 37C, 95% relative humidity, and 5% CO2.
4-5. Three microliter CellTilter-GloTM luminescent substrate mix (Promega) reagent was added to the assay plate and incubated at room temperature for 5 min.
6. The luminescence signal was measured using a ViewLux (PerkinElmer) multiplate reader with a 2 second exposure time per plate. Data for each compound were normalized as percent viability such that measurements for DMSO and the empty well controls in each plate were defined as 100% and 0%, respectively.
Potency is the fitted concentration of half-maximal effect.

SMILES | Potency | viability [%]
CC(C)=CC[C@@H](O)C1=CC(=O)c2c(O)ccc(O)c2C1=O | 2.09 µM (active) | 
COc1ccc([C@@H]2CC(=O)c3c(O)cc(O[C@@H]4O[C@H](CO[C@@H]5O[C@@H](C)[C@H](O)[C@@H](O)[C@@H]5O)[C@@H](O)[C@H](O)[C@@H]4O)cc3O2)cc1O | inactive | 
O=C(Nc1ccccc1Br)N[C@@H]1CCN(c2ccc(C(F)(F)F)cn2)C1 |  | 103
CCOC(=O)C1=C(N)Oc2ccc(Br)cc2C1C(C#N)C(=O)OCC (stereo not given) |  | 94.5
O=C(C1CC1)N1CC[C@@H](Cn2c(-c3ccc(-c4ccc5occc5c4)cc3)nc3cnccc32)C1 |  | 90.2
COc1ccc(-c2ccc3ncc4c(c3c2)n(-c2ccc(N3CCNCC3)c(C(F)(F)F)c2)c(=O)n4C)cn1 | 0.469 µM (active) | 
COc1cc2ncnc(-n3nc(-c4ccccn4)nc3N)c2cc1OC | 23.5 µM (active) | 
O=C(C=Cc1c(C(=O)O)[nH]c2cc(Cl)cc(Cl)c12)Nc1ccccc1 |  | 92.3
C=C(c1ccc(C(=O)O)cc1)c1cc2c(cc1C)C(C)(C)CCC2(C)C | 1.05 µM (active) | 
CCOC(=O)O[C@]1(C(=O)OCCl)CC[C@@H]2[C@H]3CCC4=CC(=O)C=C[C@]4(C)[C@@H]3[C@@H](O)C[C@@]21C |  | 97.3
CC(NCc1ccc2c(c1)nc(NC(=O)c1ccc(-c3cn[nH]c3)s1)n2CC(C)(C)O)C(C)(C)C (stereo not given) | 2.64 µM (active) | 
CCC(C(=O)O)C1CCC(C)C(C(C)C(O)C(C)C(=O)C(CC)C2OC3(C=CC(O)[C@@]4(CC[C@](C)(C5CC[C@@](O)(CC)C(C)O5)O4)O3)C(C)CC2C)O1 (stereo not given in full) | 1.18 µM (active) | 
CS(=O)(=O)c1ccc(C2=C(c3ccccc3)C(=O)OC2)cc1 |  | 115
C#Cc1cccc(Nc2ncnc3cc(OC)c(OCCCCCCC(=O)NO)cc23)c1 | 0.662 µM (active) | 
C[C@]12CCC3=C4CCC(=O)C=C4CC[C@@H]3[C@H]1CC[C@@]2(O)CC#N |  | 112
CNC(=O)c1ccc(Nc2ncc(C(F)(F)F)c(NCc3nccnc3N(C)S(C)(=O)=O)n2)cc1 |  | 95
Cc1ccc(C)c(OCCCC(C)(C)C(=O)O)c1 |  | 108
Cn1cnc(=N)c2[nH]cnc21 | 6.62 µM (active) | 
C[C@@H]1CCO[C@H]2Cn3cc(C(=O)NCc4ccc(F)cc4F)c(=O)c(O)c3C(=O)N12 |  | 106
COc1nc(C)nc(Cl)c1NC1=NCCN1 |  | 98.6

SMILES | Potency | viability [%]
O=S(=O)(c1cccc2cnccc12)N1CCCNCC1 |  | 84.9
O=C1NC(=O)C(=Cc2ccc(-c3ccc(F)cc3)o2)S1 |  | 105
CCCCCCCc1ccc(CCc2cccc(O)c2C(=O)O)cc1 |  | 87.3
CC(NCCc1ccc(O)cc1)C(O)c1ccc(O)cc1 (stereo not given) |  | 81.2
Cc1ccccc1-n1c(Cn2nc(-c3cccc(O)c3)c3c(N)ncnc32)nc2cccc(C)c2c1=O | 2.35 µM (active) | 
CN(C)c1cccc(-c2c3c(=O)n(-c4ccccc4Cl)[nH]c3cc(=O)n2C)c1 | 0.831 µM (active) | 
CCCCC(F)(F)[C@@]1(O)CC[C@H]2[C@H](CC(=O)[C@@H]2CCCCCCC(=O)O)O1 |  | 92.8
O=C(O)C1=CC(O)C(O)[C@H](O)C1 (stereo not given in full) |  | 88.3
O=c1c(-c2ccc(O)cc2)coc2cc(O[C@@H]3O[C@H](CO)[C@H](O)[C@H](O)[C@H]3O)ccc12 |  | 83.7
C[C@@H](O)[C@H]1C(=O)N2C(C(=O)OCOC(=O)C(C)(C)C)=C(SC3CN(C4=NCCS4)C3)[C@H](C)[C@H]12 | 7.43 µM (active) | 
C[C@@H]1C(=O)O[C@H]2CC34[C@H]5C[C@@H](C(C)(C)C)C36[C@H](OC(=O)[C@@H]6O)O[C@@]4(C(=O)O5)[C@]21O (stereo not given in full) |  | 96.3
COc1ccc(Nc2nccc(NCCO)n2)cc1 |  | 95.1
CC(C)(C#N)c1cc(Cn2cncn2)cc(C(C)(C)C#N)c1 |  | 98.8
O=C(OCC#CCSc1nnc(-c2cccc3ccccc23)o1)c1cc2ccccc2s1 |  | 100
c1cc(CN2CCCNCCNCCCNCC2)ccc1CN1CCCNCCNCCCNCC1 |  | 101
CN1CCN(Cc2ccc(NC(=O)Nc3ccc(Oc4cc(NC(=O)C5CC5)ncn4)cc3)cc2C(F)(F)F)CC1 | 0.418 µM (active) | 
CN(C)c1nc(N(C)C)nc(N(C)C)n1 |  | 105
CN[C@H](CC(C)C)C(=O)N[C@H]1C(=O)N[C@@H](CC(N)=O)C(=O)N[C@@H]2C(=O)N[C@H]3C(=O)N[C@H](C(=O)N[C@H](C(=O)O)c4cc(O)cc(O)c4-c4cc3ccc4O)[C@H](O)c3ccc(c(Cl)c3)Oc3cc2cc(c3O[C@@H]2O[C@H](CO)[C@@H](O)[C@H](O)[C@@H]2O[C@H]2C[C@](C)(N)[C@H](O)[C@H](C)O2)Oc2ccc(cc2Cl)[C@H]1O |  | 92
NC(=O)c1cnccn1 |  | 100
C=CC(=O)Nc1cccc(Oc2nc(Nc3ccc(N4CCN(C)CC4)cc3)ncc2Cl)c1 | 5.9 µM (active) | 
